{
  "source": "PubChem BioAssay AID686978",
  "about": "(National Center for Advancing Translational Sciences (NCATS), 2013)",
  "note": "The campaign covered roughly 420,000 compounds. About 64,000 (15%) were called active. Inconclusive results (about 27%) are left out. A selection follows. A call without a number means that no potency is given here. Values without a mark were called inactive. Calls follow the shape of the dose curve; as a rule, active = well fitted inhibition curve with a large enough effect; inconclusive = small, poorly fitted or top-dose-only effect; inactive = flat fitted curve, though single readings scatter. Potency is read from the fitted curve at half-maximal effect.",
  "data": [
    {"assay": "qHTS for Inhibitors of human tyrosyl-DNA phosphodiesterase 1 (TDP1): qHTS in cells in absence of CPT; also: nearly all actives have a fitted effect of over 55% in size", "conditions": "DT40 Tdp1-/- hTDP1 cells, no CPT, ATP luminescence, 48 h; activity change, negative = growth inhibition: at 46.2 µM (top of the series)", "in_short": "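Readout: luminescence from CellTiter-Glo after 30 min in the dark at RT. Cells: DT40 Tdp1-/- with stable hTDP1, 400/well. Exposure: compounds alone, ≥48 hr, 37 °C.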", "values": [
      {"smiles": "CCCCNC(=O)C1CCCNC1=O", "note": "(stereo unspecified)", "Potency": "inactive"},
      {"smiles": "CN(C)S(=O)(=O)c1cc(NC(=O)CN2C(=O)NC3(CCCc4ccccc43)C2=O)ccc1Cl", "note": "(stereo unspecified)", "Potency": "14.6 µM (active)"},
      {"smiles": "CCOC(=O)CSc1nnc(CNc2nc(-c3ccccc3)cs2)n1C", "Potency": "inactive"},
      {"smiles": "CC(C)Nc1nc(N(c2ccccc2)c2ccccc2)nc(-n2ccnc2)n1", "Potency": "inactive"},
      {"smiles": "CC(C)(O)C#Cc1ccc(C(=O)N2CCC(C(N)=O)(N3CCCCC3)CC2)cc1", "Potency": "inactive"},
      {"smiles": "CN1/C(=c2/s/c(=C3/C(=O)N(c4ccccc4)NC3=Nc3ccccc3)n(C)c2=O)C(C)(C)c2ccccc21", "Potency": "11.6 µM (active)"},
      {"smiles": "CCc1nnc(NC(=O)Cc2cccs2)s1", "Potency": "inactive"},
      {"smiles": "COc1ccc(-c2cc(C(=O)NCCCn3ccnc3)no2)cc1", "Potency": "inactive"},
      {"smiles": "Cc1cccc(N2CCN(C(=O)c3cc4c(=O)oc5ccccc5c4s3)CC2C)c1", "note": "(stereo unspecified)", "Potency": "inactive"},
      {"smiles": "O=c1[nH]nc(CSCc2ccccc2Cl)[nH]1", "Potency": "inactive"},
      {"smiles": "COc1cccc2c1OCC1COc3c(c(=O)n(C)c(=O)n3C)C21", "note": "(stereo unspecified)", "Potency": "inactive"},
      {"smiles": "Cc1ncoc1C(=O)NCCC(c1ccccc1)c1ccccc1", "Potency": "inactive"},
      {"smiles": "COC(=O)c1ccc(NC(=O)CN(c2ccc(C)cc2)S(=O)(=O)c2c(C)n[nH]c2C)cc1", "Potency": "inactive"},
      {"smiles": "COc1ccc(N2C(=O)C(Cc3ccccc3)NC2=S)cc1", "note": "(stereo unspecified)", "Potency": "inactive"},
      {"smiles": "CN(C)C(=O)CCc1ccc2c3c([nH]c2c1)[C@]1(CCc2ccccc2)[C@@H](C(=O)N2CCCCC2)C[C@H](CC(=O)NCCC2=CCCCC2)C(=O)N1CC3", "Potency": "9.2 µM (active)"},
      {"smiles": "CC1=C(C)CC(C(=O)NNC(=O)c2csc3c2CCC(C(C)(C)C)C3)C(C(=O)O)C1", "note": "(stereo unspecified)", "Potency": "inactive"},
      {"smiles": "CN(c1ccccc1)S(=O)(=O)c1ccc(Cl)c(C(=O)OCC(N)=O)c1", "Potency": "inactive"},
      {"smiles": "Cc1ccc2nsnc2c1NC(=O)c1ccccc1[N+](=O)[O-]", "Potency": "inactive"},
      {"smiles": "O=C(CN1CCN(c2ccc(O)cc2)CC1)Nc1ccc(-c2ccccc2)cc1", "Potency": "inactive"},
      {"smiles": "O=c1c(O)c(Br)ccc2c(Br)c(O)c(O)c(O)c12", "activity change, negative = growth inhibition": "8.26% [at 9.04 µM]"},
      {"smiles": "NC(=O)C1(Nc2ccc(-c3ccccc3)cc2)CCCC1", "Potency": "inactive"},
      {"smiles": "Cc1ccc(C)n1-c1nnc(N2CCC(C(=O)NCc3ccc(F)cc3)CC2)s1", "Potency": "23.1 µM (active)"},
      {"smiles": "O=C(CN1CCN(c2ncc(C(F)(F)F)cc2Cl)CC1)Nc1ccc2c(c1)OCO2", "Potency": "inactive"},
      {"smiles": "COc1cccc(C(=O)N2CCCC(CCC(=O)NCc3ccc(F)c(F)c3)C2)c1", "note": "(stereo unspecified)", "Potency": "inactive"},
      {"smiles": "Cc1cc(N2CCN(C)CC2)nc2ccc(NC(=S)N3CCOCC3)cc12", "Potency": "inactive"},
      {"smiles": "CCCSc1ncccc1C(=O)O", "Potency": "inactive"},
      {"smiles": "CN1CCN(S(=O)(=O)c2ccc3[nH]cc(C(=O)O)c(=O)c3c2)CC1", "Potency": "inactive"},
      {"smiles": "CCC(=O)Nc1ccc(C(=O)NNC(=O)c2ccc(Cl)cc2)cc1", "Potency": "inactive"},
      {"smiles": "CCOC(=O)c1oc2ccc(S(=O)(=O)n3nc(-c4ccccc4OC)cc3N)cc2c1C", "Potency": "5.17 µM (active)"},
      {"smiles": "CC(=O)c1cccc(NC(=O)C2CCCN2S(=O)(=O)c2cccc3nsnc23)c1", "note": "(stereo unspecified)", "Potency": "inactive"},
      {"smiles": "O=C(OCC(=O)N1CCCCC1)c1ccc(OC(F)(F)F)cc1", "Potency": "inactive"},
      {"smiles": "COc1ccnc(Oc2ccccc2)n1", "Potency": "inactive"},
      {"smiles": "OCCNCCCCOc1ccccc1F", "Potency": "inactive"},
      {"smiles": "COCCn1c(N)c(NCc2ccccc2)c(=O)[nH]c1=O", "Potency": "inactive"},
      {"smiles": "Brc1ccc(OCCn2ccnc2)cc1", "Potency": "inactive"},
      {"smiles": "Cc1cc(C)cc(NC(=O)CCS(=O)(=O)c2cc3c4c(c2)CCN4C(=O)CC3)c1", "Potency": "inactive"},
      {"smiles": "COc1ccc(C(C)(O)c2nc(-c3ccc(C)c(C)c3)cs2)cc1", "note": "(stereo unspecified)", "Potency": "18.4 µM (active)"},
      {"smiles": "COc1ccc(-c2nc3cnc(Oc4ccccc4)nc3n(Cc3cccs3)c2=O)cc1", "Potency": "inactive"},
      {"smiles": "FC(F)(F)c1nc(-c2ccccc2)ncc1-c1nnnn1-c1ccccc1", "Potency": "16.4 µM (active)"},
      {"smiles": "COc1ccccc1-c1nc(NCCNC(C)=O)c2ccccc2n1", "Potency": "inactive"},
      {"smiles": "CCOc1cccc(-c2nnc(SCC(=O)NC3CC3)n2C)c1", "Potency": "inactive"},
      {"smiles": "Nc1ncnc2c1ncn2C1CC(O)C(CO)O1", "note": "(stereo unspecified)", "Potency": "4.61 µM (active)"},
      {"smiles": "Cc1cccc(N2CCN(C(=O)COCc3cc(-c4ccc5c(c4)OCO5)on3)CC2)c1C", "Potency": "inactive"},
      {"smiles": "COc1ccccc1CNCc1ccc(C(=O)O)s1", "Potency": "inactive"},
      {"smiles": "CCOc1ccc(N(CC(=O)OC)S(=O)(=O)c2c(C)noc2C)cc1", "Potency": "inactive"},
      {"smiles": "COC(=O)C(C(=O)Nc1cccc(Cl)c1C)C1CCCC1", "note": "(stereo unspecified)", "Potency": "inactive"},
      {"smiles": "Cc1ccc(Cn2c(C)c(C(=O)NCc3ccccc3C(F)(F)F)sc2=O)cc1", "Potency": "inactive"},
      {"smiles": "CC(C)Cn1cnc2c1c(=O)n(CC(=O)NN)c(=O)n2Cc1ccccc1", "Potency": "inactive"},
      {"smiles": "Cc1ccc([C@@H]2CC(=O)[C@@H]3CN(S(=O)(=O)c4ccc(C)cc4)[C@H](c4ccccc4F)C[C@@H]3N2S(=O)(=O)c2ccc(Cl)cc2)cc1", "Potency": "inactive"},
      {"smiles": "CCSc1ncc(Cl)c(C(=O)Nc2cc(C)ccc2C)n1", "Potency": "inactive"},
      {"smiles": "COc1ccc(CCNC(=O)COC(=O)c2ccc[nH]c2=O)cc1", "Potency": "inactive"}
    ]}
  ]
}
